From PubChem BioAssay (NCATS)
Several values for one entry are separate records, joined by “and”; a condition that tells them apart may be missing. Identical values can stand only once. Records with an inconclusive call do not appear. Activity calls are given as the source filed them. Calls follow the shape of the dose curve; as a rule, active = well fitted inhibition curve with a large enough effect; inconclusive = small, poorly fitted or top-dose-only effect; inactive = flat fitted curve, though single readings scatter.

Legend:
ECU = assay: qHTS profiling for inhibitors of Plasmodium falciparum proliferation (AID 504749); also: potency is read from the fitted curve at half-maximal effect; details: P. falciparum in erythrocytes, SYBR Green DNA, 72 h; series mostly up to 28.7 µM
Procedure, shortened: (§1)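 Readout was DNA-dye fluorescence from lysed cultures, ex 485/em 535 nm. Parasitized red cells had grown 72 h with compound; data scaled between 0.29 uM artemisinin and DMSO wells and corrected using vehicle-only plates.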

FAB9 = assay: as above; details: P. falciparum in erythrocytes, SYBR Green DNA, 72 h; series mostly up to 28.7 µM
Procedure, shortened: as §1

GB4 = assay: as above; details: P. falciparum in erythrocytes, SYBR Green DNA, 72 h; series mostly up to 28.7 µM
Procedure, shortened: as §1

HB3 = assay: as above; details: P. falciparum in erythrocytes, SYBR Green DNA, 72 h; series mostly up to 28.7 µM
Procedure, shortened: as §1

ICS = assay: as above; details: P. falciparum in erythrocytes, SYBR Green DNA, 72 h; series mostly up to 28.7 µM
Procedure, shortened: as §1

JCK = assay: as above; details: P. falciparum in erythrocytes, SYBR Green DNA, 72 h; series mostly up to 28.7 µM
Procedure, shortened: as §1

N140 = assay: as above; details: P. falciparum in erythrocytes, SYBR Green DNA, 72 h; series mostly up to 28.7 µM
Procedure, shortened: as §1

P93_24 = assay: as above; details: P. falciparum in erythrocytes, SYBR Green DNA, 72 h; series mostly up to 28.7 µM
Procedure, shortened: as §1

PAD = assay: as above; details: P. falciparum in erythrocytes, SYBR Green DNA, 72 h; series mostly up to 28.7 µM
Procedure, shortened: as §1

PC15 = assay: as above; details: P. falciparum in erythrocytes, SYBR Green DNA, 72 h; series mostly up to 28.7 µM
Procedure, shortened: as §1

PC26 = assay: as above; details: P. falciparum in erythrocytes, SYBR Green DNA, 72 h; series mostly up to 28.7 µM
Procedure, shortened: as §1

PC49 = assay: as above; details: P. falciparum in erythrocytes, SYBR Green DNA, 72 h; series mostly up to 28.7 µM
Procedure, shortened: as §1

SC27B = assay: as above; details: P. falciparum in erythrocytes, SYBR Green DNA, 72 h; series mostly up to 28.7 µM
Procedure, shortened: as §1

TAB109 = assay: as above; details: P. falciparum in erythrocytes, SYBR Green DNA, 72 h; series mostly up to 28.7 µM
Procedure, shortened: as §1

TAB113 = assay: as above; details: P. falciparum in erythrocytes, SYBR Green DNA, 72 h; series mostly up to 28.7 µM
Procedure, shortened: as §1

TAB165 = assay: as above; details: P. falciparum in erythrocytes, SYBR Green DNA, 72 h; series mostly up to 28.7 µM
Procedure, shortened: as §1

CRL-7250 = normal cell line; assay: Cytotoxic Profiling of Annotated Libraries Using Quantitative High-Throughput Screening (AID 1296008); details: Five cell lines viability, CellTiter-Glo ATP luminescence, 48-72 h; max response: stronger effect = lower value; as to max response: % is scaled to controls: 0 for no effect and ±100 for the full control effect
Procedure, shortened: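 Cells exposed to compounds for 48 or 72 hr at 37 degrees Celsius. Viability read as ATP-coupled luminescence with CellTiter-Glo after 10 min at room temperature.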

Dd2 = assay: qHTS profiling for inhibitors of Plasmodium falciparum proliferation (AID 504749); also: potency is read from the fitted curve at half-maximal effect; details: P. falciparum in erythrocytes, SYBR Green DNA, 72 h; series mostly up to 28.7 µM
Procedure, shortened: as §1

P94_40 = assay: as above; details: P. falciparum in erythrocytes, SYBR Green DNA, 72 h; series mostly up to 28.7 µM
Procedure, shortened: as §1

W2 = assay: as above; details: P. falciparum in erythrocytes, SYBR Green DNA, 72 h; series mostly up to 28.7 µM
Procedure, shortened: as §1
Also: nearly all actives have a fitted effect of over 60% in size.

O=C(c1ccc(F)cc1)C1CCN(CCn2c(=O)[nH]c3ccccc3c2=O)CC1
inactive: Potency (ECU) | Potency (FAB9) | Potency (GB4) | Potency (HB3) | Potency (ICS) | Potency (JCK) | Potency (N140) | Potency (P93_24) | Potency (PAD) | Potency (PC15) | Potency (PC26) | Potency (PC49) | Potency (SC27B) | Potency (TAB109) | Potency (TAB113) | Potency (TAB165) | max response (CRL-7250) -21.4% and 4.56% | outcome (CRL-7250)

CCc1cccc2c3c([nH]c12)C(CC)(CC(=O)O)OCC3 (configuration not stated)
inactive: max response (CRL-7250) -0.931%

CC1COc2c(N3CCN(C)CC3)c(F)cc3c(=O)c(C(=O)O)cn1c23 (configuration not stated)
inactive: max response (CRL-7250) 1.02% | outcome (CRL-7250)

O=c1c(O)c(-c2ccc(O)c(O)c2)oc2cc(O)cc(O)c12
active: Potency (GB4) 12000 nM | Potency (ICS) 7940 nM | Potency (PAD) 1780 nM | Potency (TAB165) 7080 nM
inactive: Potency (ECU) | Potency (JCK) | Potency (N140) | Potency (PC49) | max response (CRL-7250) -43% | outcome (CRL-7250)

C[C@@H]1CC(=O)NN=C1c1ccc(NN=C(C#N)C#N)cc1
inactive: outcome (CRL-7250)

COc1cc2nc(N(C)CCCNC(=O)C3CCCO3)nc(N)c2cc1OC (configuration not stated)
inactive: max response (CRL-7250) -3.88%

CN1CCN(CCCN2c3ccccc3Sc3ccc(Cl)cc32)CC1
inactive: max response (CRL-7250) -6.94% | outcome (CRL-7250)

CN1CCN(C2=Nc3cc(Cl)ccc3Nc3ccccc32)CC1
inactive: max response (CRL-7250) -7.49% and -17.9%

CC1(C)O[C@H]2CC(=O)OC[C@]23[C@H]2CC[C@@]4(C)[C@H](c5ccoc5)OC(=O)[C@H]5O[C@]54[C@]2(C)C(=O)C[C@@H]13
inactive: max response (CRL-7250) 2.33% and 4% | outcome (CRL-7250)

N[C@@H](Cc1c[nH]c2ccc(O)cc12)C(=O)O
inactive: Potency (Dd2) | Potency (ECU) | Potency (FAB9) | Potency (GB4) | Potency (HB3) | Potency (ICS) | Potency (JCK) | Potency (N140) | Potency (P93_24) | Potency (P94_40) | Potency (PAD) | Potency (PC15) | Potency (PC26) | Potency (PC49) | Potency (SC27B) | Potency (TAB109) | Potency (TAB113) | Potency (TAB165) | Potency (W2) | max response (CRL-7250) -11.6% | outcome (CRL-7250)

COc1ccc2c(c1)c(CC(=O)O)c(C)n2C(=O)c1ccc(Cl)cc1
inactive: outcome (CRL-7250)

Cc1cnc(C(=O)NCCc2ccc(S(=O)(=O)NC(=O)NC3CCCCC3)cc2)cn1
inactive: Potency (Dd2) | Potency (ECU) | Potency (FAB9) | Potency (GB4) | Potency (HB3) | Potency (ICS) | Potency (JCK) | Potency (N140) | Potency (P93_24) | Potency (P94_40) | Potency (PAD) | Potency (PC15) | Potency (PC26) | Potency (PC49) | Potency (SC27B) | Potency (TAB109) | Potency (TAB113) | Potency (TAB165) | Potency (W2) | max response (CRL-7250) 0.493% | outcome (CRL-7250)

CC(=O)OCC(CCn1cnc2cnc(N)nc21)COC(C)=O
inactive: Potency (Dd2) | Potency (ECU) | Potency (FAB9) | Potency (GB4) | Potency (HB3) | Potency (ICS) | Potency (JCK) | Potency (N140) | Potency (P93_24) | Potency (P94_40) | Potency (PAD) | Potency (PC15) | Potency (PC26) | Potency (PC49) | Potency (SC27B) | Potency (TAB109) | Potency (TAB113) | Potency (TAB165) | Potency (W2) | max response (CRL-7250) 3.84% | outcome (CRL-7250)

CN1C2CCC1CC(OC(=O)C(CO)c1ccccc1)C2 (configuration not stated)
inactive: max response (CRL-7250) -10.2%

CC(C)(C)C(=O)Oc1ccc(S(=O)(=O)Nc2ccccc2C(=O)NCC(=O)O)cc1
inactive: Potency (Dd2) | Potency (FAB9) | Potency (GB4) | Potency (HB3) | Potency (ICS) | Potency (JCK) | Potency (N140) | Potency (P93_24) | Potency (P94_40) | Potency (PAD) | Potency (PC15) | Potency (PC26) | Potency (PC49) | Potency (SC27B) | Potency (TAB109) | Potency (TAB113) | Potency (TAB165) | Potency (W2) | max response (CRL-7250) 4.89% | outcome (CRL-7250)

Nc1ccn([C@H]2CC[C@@H](CO)O2)c(=O)n1
inactive: max response (CRL-7250) -6.37% and 1.28%

CCCNCC(O)COc1ccccc1C(=O)CCc1ccccc1 (configuration not stated)
inactive: max response (CRL-7250) -5.96% | outcome (CRL-7250)
active: Potency (Dd2) 1000 nM | Potency (ECU) 708 nM | Potency (FAB9) 1780 nM | Potency (GB4) 675 nM | Potency (HB3) 2000 nM | Potency (ICS) 251 nM | Potency (JCK) 3550 nM | Potency (N140) 355 nM | Potency (P93_24) 501 nM | Potency (P94_40) 316 nM | Potency (PAD) 398 nM | Potency (PC15) 708 nM | Potency (PC26) 1690 nM | Potency (PC49) 316 nM | Potency (SC27B) 891 nM | Potency (TAB109) 794 nM | Potency (TAB113) 794 nM | Potency (TAB165) 447 nM | Potency (W2) 379 nM

Cn1ccc2cc3c(cc21)CCN3C(=O)Nc1cccnc1
active: Potency (GB4) 15100 nM | Potency (PC26) 13500 nM
inactive: Potency (Dd2) | Potency (FAB9) | Potency (HB3) | max response (CRL-7250) -6.32% | outcome (CRL-7250)

CCC1(C)CC(=O)NC1=O (configuration not stated)
inactive: max response (CRL-7250) 0.182%

O=C(CCCN1CCC(O)(c2ccc(Cl)cc2)CC1)c1ccc(F)cc1
inactive: max response (CRL-7250) -7.49% and -12%

Cc1cc(C(C)(C)C)c(O)c(C)c1CC1=NCCN1
inactive: Potency (Dd2) | Potency (ECU) | Potency (FAB9) | Potency (GB4) | Potency (HB3) | Potency (ICS) | Potency (JCK) | Potency (N140) | Potency (P93_24) | Potency (P94_40) | Potency (PAD) | Potency (PC15) | Potency (PC26) | Potency (PC49) | Potency (SC27B) | Potency (TAB109) | Potency (TAB113) | Potency (TAB165) | Potency (W2) | max response (CRL-7250) 4.59% and 1.76% | outcome (CRL-7250)

CC(C)(Oc1ccc(C2CC2(Cl)Cl)cc1)C(=O)O (configuration not stated)
inactive: Potency (Dd2) | Potency (ECU) | Potency (FAB9) | Potency (GB4) | Potency (HB3) | Potency (ICS) | Potency (JCK) | Potency (N140) | Potency (P93_24) | Potency (P94_40) | Potency (PAD) | Potency (PC26) | Potency (PC49) | Potency (SC27B) | Potency (TAB109) | Potency (TAB113) | Potency (TAB165) | Potency (W2) | max response (CRL-7250) -2.5% | outcome (CRL-7250)

O=C1Cc2cc(CCN3CCN(c4nsc5ccccc45)CC3)c(Cl)cc2N1
inactive: max response (CRL-7250) -1.82% and -0.528%

NCCCCCC(=O)O
inactive: Potency (Dd2) | Potency (ECU) | Potency (FAB9) | Potency (GB4) | Potency (HB3) | Potency (ICS) | Potency (JCK) | Potency (N140) | Potency (P93_24) | Potency (P94_40) | Potency (PAD) | Potency (PC15) | Potency (PC26) | Potency (PC49) | Potency (SC27B) | Potency (TAB109) | Potency (TAB113) | Potency (TAB165) | Potency (W2) | max response (CRL-7250) -1.72% | outcome (CRL-7250)
